Common to all, as to assay: NCI-60 one-dose screen, 48 h (100 = growth as untreated, 0 = no growth, -100 = all killed)
Settings in all cases: 10 µM unless noted

Assay [1] has as its system NCI-H23 lung.
In assay [2] the test system is NCI-H226 lung.
Assay [3] relates to NCI-H322M lung.
Assay [4] deals with HOP-62 NSCLC.
Assay [5] deals with NCI-H460 lung.
Assay [6] relates to HOP-92 NSCLC.
Assay [7] concerns NCI-H522 lung.
For assay [8], the system named is A549/ATCC NSCLC.
Assay [9] has as its system 786-0 renal.
The subject of assay [10] is COLO 205 colon.
Assay [11] concerns DU-145 prostate.
Assay [12] deals with K-562 leukemia.
For assay [13], the system named is MALME-3M melanoma.
Assay [14] has as its system MDA-MB-231 breast.
For assay [15], the system named is RXF 393 renal.
The test system of assay [16] is SF-268 CNS.
The subject of assay [17] is SF-295 CNS.
In assay [18] the test system is SF-539 CNS.
The subject of assay [19] is UACC-257 melanoma.
In assay [20] the test system is M14 melanoma.

The panel holds about 83,000 compounds, 20% with a hit somewhere; the sample as a whole holds those more often.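 A percent growth of 40 corresponds to 60% growth inhibition; 0 means no net growth; -100 means all cells died. Active threshold: below 10.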 Values without a mark were called inactive. Activity calls are given as the source filed them.

Regarding `OCc1ncc(-c2ccccc2)s1`, the growth in assay [1] is 93.1%; in assay [2], 125%; in assay [3], 173%; in assay [4] it was 96.9%; in assay [5], 102%; in assay [6] it was 91.3%. In addition, the growth in assay [7] was 97.5%; in assay [8], 110%; in assay [9], 60%; in assay [10], 114%; in assay [11], 107%; in assay [12], 93.2%. Besides, the growth in assay [13] is 94.2%; in assay [14] it was 113%; in assay [15] it was 122%; in [16], 99.8%; in assay [17], 106%; in assay [18], 98.1%. In addition, the figures for the growth in [19] and in assay [20] were 105% and 93.9%, respectively.
Turning to `ClC(Cl)c1nc(-c2ccccc2)nc2cc(-c3ccccc3)nn12`, the growth in assay [1] is 51.5%; in [2], 89.9%; in assay [3], 96.6%; in [4], 44.4%; in assay [5] it was 74.9%; in [6], 62.8%. For the same compound, the growth in [7] is 97.1%; in [8], 46.1%; in assay [9], 80.1%; in assay [10], 59.5%; in [11], 32.4%; in assay [12], 36.9%. For the same compound, the growth in [13] is 93%; in assay [14], 60%; in [15] it was 19.8%; in [16], 57.2%; in assay [17], 97.7%; in assay [18], 79%. Also, the figures for the growth in assay [19] and in assay [20] were 102% and 98.7%, respectively.
Turning to `COc1ccc(Nc2nc(N)nc3c2CCN(Cc2ccc(OC)cc2OC)C3=O)cc1`, the growth in [1] was 73.1%; in assay [2], 88%; in assay [3], 71.1%; in assay [4], 63.2%; in assay [5] it was 67.8%; in assay [6], 7.69% (active). Besides, the growth in assay [7] was 89.3%; in [8], 85.6%; in assay [9], 72.1%; in assay [10], 110%; in assay [11] it was 88.6%; in assay [12], 72.7%. In addition, the growth in [13] is 80.8%; in assay [14], 84.7%; in [15] it was 81.6%; in assay [16], 87.3%; in [17] it was 57.1%; in [18], 63.5%. Moreover, the figures for the growth in assay [19] and in [20] were 88.3% and 64.6%, respectively.
As to `COc1ccc2c(c1)OC1=C(C(=O)OC1)C2c1cc(OC)c2c(c1)OCO2` (stereo not given), the growth was 46.2% in assay [1]; 21.3% in [2]; 49% in [3]; 29.6% in assay [4]; 4.22% (active) in [5]; 55% in assay [6]. Moreover, the growth is 4.87% (active) in assay [7]; 14.4% in [8]; 20.5% in assay [9]; -38.1% (active) in assay [10]; -17.9% (active) in [11]; 7.46% (active) in assay [12]. The growth in [13] was 51.2%; in assay [14], 9.12% (active); in assay [15], 16.5%; in assay [16], 19.7%; in assay [17] it was 9.01% (active); in assay [18], 1.82% (active). Moreover, the values for the growth in assay [19] and in assay [20] were 67.8% and 7.05% (active), respectively.
For `COc1ccc(C(=O)N2NC(=O)/C(=C/c3ccc(Br)cc3)N=C2c2ccccc2)cc1`, the growth is 93.8% in assay [1]; 95.1% in assay [2]; 90.6% in assay [3]; 46.6% in assay [4]; 96.9% in [5]; 64.4% in assay [6]. The growth in assay [7] was 85.3%; in assay [8], 87.6%; in [9] it was 90.4%; in assay [10] it was 105%; in [11] it was 102%; in assay [12] it was 81.8%. Also, the growth is 90.3% in assay [13]; 83.3% in assay [14]; 99.9% in assay [15]; 89.8% in assay [16]; 92.7% in assay [17]; 76.8% in assay [18]. Besides, the growth in assay [19] is 95.5%; in assay [20], 79.2%.
With `COc1ccc(C(=O)n2nc(/C=C/c3ccc(O)c(OC)c3)cc2/C=C/c2ccc(O)c(OC)c2)cc1`, the growth in [1] was 7.96% (active); in assay [2] it was 13%; in [3], 11.7%; in assay [4] it was 5.2% (active); in assay [5], 4.37% (active); in assay [6], -10.7% (active). In addition, the growth in [7] was -6.8% (active); in [8], 3.98% (active); in [9] it was 2.92% (active); in [10] it was -66.2% (active); in assay [11], 16.6%; in assay [12] it was -6.97% (active). In addition, the growth in assay [13] was 3.93% (active); in assay [14], 12.5%; in assay [15] it was -54.8% (active); in [16], 6.45% (active); in assay [17], 6.61% (active); in assay [18] it was -24.4% (active). In addition, the growth in [19] was 0.119% (active); in [20] it was -15.1% (active).
As for `c1cc(C2=N[C@@H]3c4ccccc4C[C@@H]3O2)nc(C2=N[C@@H]3c4ccccc4C[C@@H]3O2)c1`, the growth is 98.1% in assay [1]; 101% in assay [2]; 107% in assay [3]; 100% in [4]; 109% in assay [5]; 101% in assay [6]. Also, the growth in assay [7] was 93.1%; in assay [8], 104%; in assay [9], 98.8%; in assay [10] it was 106%; in [11], 104%; in assay [12], 102%. For the same compound, the growth was 103% in [13]; 105% in assay [14]; 105% in assay [15]; 97.1% in assay [16]; 86.9% in [17]; 97% in [18]. Also, the growth is 107% in [19] and 99.4% in assay [20].
Take `COC(=O)C1CCCN1C(=O)[C@@H]1CCCN1C(=O)[C@H](Cc1c[nH]c2ccccc12)NC(=S)Nc1cc(C(F)(F)F)cc(C(F)(F)F)c1` (stereo not given in full): the growth is 69% in [1]; 75.7% in assay [2]; 74.7% in assay [3]; 80.2% in [4]; 22.3% in assay [5]; 17% in [6]. The growth in assay [7] is 46%; in assay [8] it was 37.1%; in assay [9], 37.6%; in [10], 66.5%; in assay [11], 52.5%; in assay [12], 38.3%. Also, the growth in [13] was 81.7%; in assay [14] it was 14.4%; in assay [15], 43.7%; in assay [16] it was 51.5%; in [17], 25.1%; in assay [18], 55.4%. Besides, the growth in [19] is 62.4%; in [20] it was 60.9%.
Take `O=C(O)c1nc(-c2ccccc2)oc1N1CCOCC1`: the growth in [1] is 98%; in assay [2] it was 103%; in assay [3], 91.8%; in assay [4] it was 97%; in assay [5] it was 102%; in assay [6], 84.6%. Besides, the growth was 95.9% in assay [7]; 100% in assay [8]; 97.5% in assay [9]; 102% in assay [10]; 109% in assay [11]; 94% in assay [12]. For the same compound, the growth is 120% in assay [13]; 94.3% in assay [14]; 104% in [15]; 98.3% in assay [16]; 107% in assay [17]; 115% in assay [18]. The growth in assay [19] is 104%; in [20], 106%.
As to `C=C1C(=O)O[C@H]2[C@H]1CC/C(Cn1cc(CNC(=O)/C=C/c3c[nH]c4ccccc34)nn1)=C\CC[C@@]1(C)O[C@@H]21`, the growth was 100% in assay [1]; 92.5% in assay [2]; 101% in [3]; 104% in assay [4]; 98.1% in assay [5]; 82.9% in assay [6]. The growth is 16.4% in assay [7]; 91.6% in assay [8]; 102% in assay [9]; 67.9% in assay [10]; 103% in assay [11]; 23.6% in assay [12]. Also, the growth in assay [13] is 98%; in assay [14], 99.7%; in [15] it was 84%; in assay [16], 93.5%; in assay [17], 93.3%; in assay [18] it was 80.4%. For the same compound, the growth is 74.9% in assay [19] and 84.3% in [20].
Take `O=C(NNC(=O)N1c2ccccc2C=Cc2ccccc21)c1ccc2ccccc2c1`: the growth was 98.4% in assay [1]; 95.5% in assay [2]; 99% in assay [3]; 99.1% in assay [4]; 100% in assay [5]; 81.4% in [6]. For the same compound, the growth was 85.9% in assay [7]; 95.7% in [8]; 96.1% in assay [9]; 101% in [10]; 95.5% in assay [11]; 87.2% in assay [12]. Besides, the growth in assay [13] was 95.6%; in assay [14], 94.2%; in assay [15], 103%; in [16], 91.4%; in [17] it was 93.5%; in [18], 92.2%. Moreover, the growth in assay [19] is 103%; in assay [20] it was 101%.
Take `COc1ccccc1CNCCCN1C(=O)c2ccc3c4c(ccc(c24)C1=O)C(=O)N(CCCNCCCCNCCCN)C3=O`: the growth in [1] is 1.96% (active); in assay [2], -59.9% (active); in assay [3], -4.96% (active); in assay [4] it was -55.2% (active); in [5], -30.2% (active); in [6], 5.16% (active). The growth in assay [7] was -41.7% (active); in assay [8], -48.2% (active); in assay [9], 3.83% (active); in assay [10], -78.9% (active); in [11], -92.6% (active); in assay [12], -15.1% (active). In addition, the growth in assay [13] was -91.8% (active); in [14] it was 15%; in [15], -66.8% (active); in assay [16], 1.6% (active); in assay [17], 1.52% (active); in assay [18] it was -55.9% (active). Besides, the growth in assay [19] was -91.1% (active); in [20], -70.8% (active).
`COc1ccc(Nc2[nH]n3c(=O)cc(C)nc3c2C(N)=O)c(OC)c1`: the growth in [1] is 100%; in assay [2] it was 97.4%; in assay [3], 96%; in assay [4], 85.9%; in assay [5], 105%; in assay [6], 73.1%. In addition, the growth was 84.9% in assay [7]; 89.5% in [8]; 99.1% in assay [9]; 102% in assay [10]; 112% in assay [11]; 101% in assay [12]. In addition, the growth was 126% in assay [13]; 84.9% in assay [14]; 98.1% in [15]; 97.8% in assay [16]; 102% in assay [17]; 91.2% in [18]. Further, the figures for the growth in assay [19] and in assay [20] were 85.1% and 106%, respectively.

The record behind these values is PubChem BioAssay (NCI).
